Screening results as filed in PubChem.
GCN5L2 inh = blocks human GCN5L2 histone acetyltransferase; Q92830; 390,000 tested, 0.21% active; Potency, µM (doses to about 58.9 µM), for inactives: top-dose activity change, negative = inhibition, most hits filed as inhibitors; GCN5L2 HAT assay, ThioGlo1 CoA-SH fluorescence
Target sequence (Q92830 whole entry, looked up): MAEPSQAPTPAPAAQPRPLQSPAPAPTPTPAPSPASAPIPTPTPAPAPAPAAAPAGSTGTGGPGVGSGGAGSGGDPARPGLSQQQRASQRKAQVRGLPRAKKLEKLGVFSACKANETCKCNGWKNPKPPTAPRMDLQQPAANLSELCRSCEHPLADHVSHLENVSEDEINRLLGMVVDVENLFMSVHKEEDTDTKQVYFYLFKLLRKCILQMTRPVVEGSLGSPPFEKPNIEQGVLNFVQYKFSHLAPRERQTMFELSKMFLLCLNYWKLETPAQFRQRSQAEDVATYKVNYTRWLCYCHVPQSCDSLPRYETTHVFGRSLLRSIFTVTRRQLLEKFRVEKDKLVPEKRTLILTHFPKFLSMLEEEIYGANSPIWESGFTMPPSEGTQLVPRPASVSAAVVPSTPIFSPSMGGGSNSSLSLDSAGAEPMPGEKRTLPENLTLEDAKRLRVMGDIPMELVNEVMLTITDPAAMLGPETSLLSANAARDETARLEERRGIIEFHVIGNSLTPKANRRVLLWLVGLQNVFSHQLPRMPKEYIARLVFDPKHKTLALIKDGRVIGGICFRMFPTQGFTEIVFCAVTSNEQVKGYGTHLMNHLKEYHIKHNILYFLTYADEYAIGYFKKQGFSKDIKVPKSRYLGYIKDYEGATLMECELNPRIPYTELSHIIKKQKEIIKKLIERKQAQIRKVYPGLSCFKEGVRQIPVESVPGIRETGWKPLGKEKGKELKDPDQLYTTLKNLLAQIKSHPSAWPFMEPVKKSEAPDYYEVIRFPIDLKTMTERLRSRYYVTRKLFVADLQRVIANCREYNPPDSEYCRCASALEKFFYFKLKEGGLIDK
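Titration-based screen in which CoA formation is detected via maleimide probe ThioGlo1 (50uM) turning fluorescent on thiol reaction; substrates H3(1-25) 75uM and acetyl-CoA 70uM, GCN5L2 20nM, 20 min incubation at room temperature.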
VDR inh = inhibitors of human vitamin D receptor | P11473 | VDR-SRC2-3 peptide fluorescence polarization, 2 h | Potency, µM, inactives show max response, negative = inhibition, hits mostly inhibitors | 400,000 tested, 0.93% active | AID 504847
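Compounds are added to VDR with labelled SRC2-3 coactivator peptide and held 2 h at room temperature. Inhibition of the VDR–peptide interaction is then read as a change in fluorescence polarization.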
PLK1 PBD inh = blocks phosphopeptide binding to human PLK1 polo-box domain | P53350 | Plk1 PBD binding of FITC phosphopeptide, fluorescence polarization | Potency, µM, for the others: max response, negative = inhibition, hits mostly inhibitors | 360,000 tested, 2.8% active; further: series mostly up to about 57 µM; nearly all actives have a fitted effect of over 65% in size
DT40 TDP1 no CPT = qHTS for Inhibitors of human tyrosyl-DNA phosphodiesterase 1 (TDP1): qHTS in cells in absence of CPT. DT40 Tdp1-/- hTDP1 cells, no CPT, ATP luminescence, 48 h. Potency, µM (doses to about 46.2 µM), inactives show at the highest dose activity change, negative = growth inhibition, most hits filed as inhibitors. 420,000 tested, 15% active; further: nearly all actives have a fitted effect of over 55% in size
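Chicken DT40 Tdp1-/- cells stably complemented with human TDP1 were seeded at 400 cells/well with DMSO in place of 20 nM camptothecin. After compound pinning, cells grew at least 48 hr at 37 °C; viability read by CellTiter-Glo luminescence.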
TDP1 block = TDP1 (human) enzyme inhibition; Q9NUW8; recombinant TDP1, AlphaScreen DNA substrate cleavage; Potency, µM (top dose mostly 130 µM), inactives show at the top dose activity change, negative = inhibition, hits mostly inhibitors; 350,000 tested, 0.28% active; AID 485290; further: nearly all actives have a fitted effect of over 40% in size
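E. coli-derived human Tdp1, 1 nM final. Cpd preinc 15 min RT; substrate 15 nM final, 5 min RT; AS bead mix 10 ug/ml final, 10 min RT. Signal loss = tyrosine-FITC cleavage. No-enzyme wells = max signal.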
DT40 TDP1 CPT = DT40-hTDP1 cell growth loss with CPT; chicken DT40 Tdp1-/-;hTDP1 cells + 20 nM CPT, ATP luminescence, 48 h; Potency, µM (top dose mostly 46.2 µM), for inactives: at the highest dose activity change, negative = growth inhibition, actives largely listed as inhibitors; 420,000 tested, 12% active; AID 686979; further: nearly all actives have a fitted effect of over 55% in size
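Cell growth measured by CellTiter-Glo luminescence after a minimum 48 h, 37 C compound exposure with 20 nM CPT in Tdp1-knockout DT40 cells stably expressing hTDP1, seeded 400/well; qHTS titration format.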
* hit, by the source's call; ? = inconclusive; · = not tested or not shown; [ ] = remark or other dose. Most compounds without a hit are left out; they make up all but 18% or so of the library. The call rests on the fitted dose curve; in most records, active means well fitted curve in the direction sought with a large enough effect; inconclusive means small, poorly fitted or top-dose-only effect, or another doubt; inactive means no such curve, though single readings can be large; an effect the other way counts as inactive or inconclusive. On the % scale 0 is the no-effect control and ±100 the full control effect; potency means the concentration at half of the fitted maximal effect.

SMILES | GCN5L2 inh | VDR inh | PLK1 PBD inh | DT40 TDP1 no CPT | TDP1 block | DT40 TDP1 CPT
O=C1NC(c2ccccc2)N=C2Oc3ccccc3C=C12 (stereo not drawn) | · | ? | ? | 4.61µM* | · | 4.61µM*
COC(=O)c1ccccc1NC(=O)CN(c1ccccc1OC)S(C)(=O)=O | 0.9% | -6.6% | · | 2.0% | · | -1.6%
COc1ccccc1-n1cnnc1SCC(=O)Nc1ncc(Cl)cc1Cl | -1.8% | -17.7% | 29.9µM* | ? | 0.0% | ?
CCc1ccc(NC(=O)[C@H](NC(=O)[C@@H]2Cc3ccccc3CN2)c2ccccc2)cc1 | 0.7% | -13.5% | 29.9µM* | -22.9% | 1.4% | ?
O=C1CC(SC2=NCCS2)C(=O)N1c1cccc(Cl)c1Cl (stereo not drawn) | -0.5% | -10.6% | -15.3% | 1.0% | 0.0% | -1.0%
COC(=O)C1=C(C)N(Cc2ccc(OC)cc2)C(=O)/C1=C\c1ccco1 | ? | -11.4% | -0.4% | 16.4µM* | 5.9% | 25.9µM*
O=C(c1ccc(F)cc1)N1CCN(c2ccc([N+](=O)[O-])c(N3CCOCC3)c2)CC1 | -0.3% | -24.5% | -5.4% | ? | 3.2% | ?
CC(C)C(=O)Nc1ccc(NC(=O)c2cccc3c(Br)cccc23)cc1 | -3.9% | ? | 26.7µM* | ? | · | 16.4µM*
Cc1c(C(=O)N2CCN(Cc3ccccc3)CC2)oc2c1C(=O)CCC2 | -4.0% | -11.0% | -6.5% | -18.0% | -0.2% | -10.7%
COc1cc(C)nc(-c2csc(C)n2)n1 | -0.3% | -20.6% | 3.8% | -14.1% | -5.1% | -7.8%
COc1ccc(CNc2ccnc(-c3ccccc3OC)n2)c(OC)c1 | -1.5% | -13.0% | · | 23.1µM* | · | 13µM*
Cc1ccc(CNc2nnc(C)c3nnn(Cc4ccc(F)cc4)c23)cc1 | 0.4% | -0.9% | · | 1.8% | 4.7% | ?
O=C(Cc1ccccc1F)Nc1cc(S(=O)(=O)N2CCCCC2)ccc1N1CCOCC1 | · | · | 9.4% | 16.4µM* | · | 20.6µM*
O=C(NCCCn1ccnc1)Nc1ccc2c(c1)OCO2 | 0.0% | 7.2% | -5.9% | 2.7% | · | 13.7%
O=C(O)c1ccc(N/N=C/c2ccc(OC(=O)c3ccccc3Cl)cc2)cc1 | -18.7% | -8.4% | 29.9µM* | -18.4% | 6.7% | 0.6%
COC(=O)C1=CN(c2ccc(F)cc2)C=C(C(=O)OC)C1c1ccc(O)cc1 | -5.1% | 2.1% | 1.9% | 16.4µM* | · | 6.0%
Cc1ccc(Nc2nnc(-c3ccc4c(c3)OCO4)o2)c(C)c1 | 17.6% | ? | 21.2µM* | ? | 0.0% | ?
Nc1ncnc(Nc2ccccc2Cl)n1 | -7.0% | -21.2% | 2.1% | 0.2% | -1.3% | 0.2%
Cc1ccc(OCCn2c(=S)[nH]c3ccccc32)c(C(C)C)c1 | -10.4% | ? | -6.0% | ? | 2.0% | 25.9µM*
O=c1cnc2cncnc2n1Cc1ccccc1Cl | -4.0% | 39.8µM* | · | 1.3µM* | · | 2.31µM*
C=C(C)CSc1nnc(CCCCCNC(=O)OC(C)(C)C)o1 | -2.8% | -6.6% | -9.8% | ? | · | -29.4%
Cc1ccc2c(c1)=C(c1sc(N(C)c3ccc(O)cc3)nc1O)C(=O)N=2 | 30.0% | -10.7% | 37.7µM* | -25.7% | · | -41.6%
CCCCC/C=C\C/C=C\C=C\[C@@H](O)C/C=C\CCCC(=O)O | · | 7.1% | · | · | 4.4% | ·
C=COC(=O)NC1CCc2cc(OC)c(OC)c(OC)c2-c2ccc(SC)c(=O)cc21 (stereo not drawn) | · | -6.7% | -4.1% | 0.0164µM* | · | 0.0259µM*
C#CCn1c(C2CC(=O)N(c3ccc(OC)cc3)C2)nc2ccccc21 (stereo not drawn) | -4.6% | 0.1% | · | -16.5% | -2.3% | -4.4%
SMILES | GCN5L2 inh | VDR inh | PLK1 PBD inh | DT40 TDP1 no CPT | TDP1 block | DT40 TDP1 CPT
COC(=O)c1c(C)[nH]c(C(=O)OCC(=O)c2c(N)n(CC(C)C)c(=O)n(C)c2=O)c1C | -2.5% | 23.1% | -1.0% | 14.6µM* | 0.9% | ?
Cc1nc(-c2ccc(S(=O)(=O)N3CCN(c4cccc(C)c4C)CC3)cc2)co1 | -8.6% | ? | 23.8µM* | ? | 4.8% | ?
CC(C)Cn1c(N)c(C(=O)COC(=O)c2ccncc2)c(=O)n(C)c1=O | 29.1% | 4.6% | -3.6% | ? | 2.1% | -20.9%
COc1ccc2[nH]c(CN3CCC(n4nccc4NC(=O)C4CC4)CC3)c(C)c2c1 | -0.7% | -9.1% | -8.5% | -15.2% | 5.3% | -3.0%
CCN(CC)CCN(C(=O)c1ccc2c(c1)CCCC2)c1nc2ccc(F)cc2s1 | -6.8% | 9.4% | -2.9% | ? | 5.8% | ?
COc1ccc(C(NC(=O)c2ccc(-c3ccccc3)cc2)c2ccccc2)cc1 (stereo not drawn) | -7.3% | -16.0% | -2.9% | 13µM* | -7.7% | 13µM*
Cc1nc(C)n(C(Oc2ccc(Cl)cc2Cl)C(=O)C(C)(C)C)n1 (stereo not drawn) | · | 10.4% | -15.5% | ? | · | 6.2%
CCCC(=O)c1ccc(N2CCN(C(=O)c3ccccc3)CC2)c(F)c1 | 0.0% | -10.7% | -5.0% | ? | 1.0% | ?
Cc1ccc(Cn2nnc3c(=O)[nH]c(C4CCCN(C(=O)Nc5ccc(F)cc5)C4)nc32)cc1 (stereo not drawn) | 2.0% | 0.5% | -4.3% | 18.4µM* | -1.0% | ?
CC(C)NC(=O)NC(=O)COc1ncnc2sccc12 | -0.4% | ? | 26.7µM* | ? | 7.2% | ?
COc1ccc(C=C2C=C(C(C)(C)C)C(=O)C(C(C)(C)C)=C2)cc1OC | -13.5% | ? | 29.9µM* | 7.31µM* | · | ?
COc1cc(OC)cc(C(=O)NNS(=O)(=O)c2ccc(F)cc2)c1 | 2.6% | -8.9% | -10.5% | 10.4% | 5.3% | 4.8%
COc1ccccc1C(=O)Nc1cccc(C(=O)c2ccccc2)c1 | -20.4% | -3.7% | 3.2% | ? | 0.5% | ?
O=C(CN(Cc1ccco1)C(=O)c1ccc(Cl)cc1)Nc1c(Cl)cc(Cl)cc1Cl | 3.4% | 6.8% | -17.6% | -28.7% | -2.7% | 5.0%
COc1ccc(CCNC(=O)c2cc3c(s2)-c2c(C)cccc2OC3)c(OC)c1 | -3.2% | 5.3% | · | ? | -3.9% | ?
